A selection: hits, their analogues and other compounds. The true share with any hit is near 2.3%.
KLK7 zymogen act = proKLK7 (human) activation, primary screen | activation, % at 7 µM | purified proKLK7, EDANS-DABCYL substrate fluorescence; 100% is mature enzyme control, 0% vehicle | P49862 | 0.9% of 370,000 active;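 active = activation above the mean of all tested compounds plus 3 SD, computed per campaign excluding outliers beyond control limits, cut at about 13% in these data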
V-ATPase pHluor = alters yeast V-ATPase proton transport; S. cerevisiae, pHLuorin cytosolic pH fluorescence; response, % at 10 µM; 0.37% of 350,000 active; AID 504577; in the data active = response mostly above about 7.3%, no sharp cut-off; inactive = mostly below about 5.4%; note: actives read high
ADAM10 inh = inhibits human ADAM10; inhibition, % at 7 µM; recombinant ADAM10, EDANS/DABCYL FRET peptide cleavage, 3 h; 0.62% of 370,000 active; AID 720582; O14672;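 active = inhibition above a per-campaign cutoff equal to the mean of compounds falling between control-based bounds plus 3 SD, cut at about 20% in these data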;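 note: 0% = DMSO wells while the 100% control is not disclosed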
ADAM17 inh = inhibitors of human ADAM17; P78536; recombinant ADAM17, EDANS/DABCYL FRET peptide cleavage; inhibition, % at 6.95 µM; 0.83% of 370,000 active; AID 720648;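 active = inhibition above the mean of compounds lying between control limits plus 3 SD, set per campaign, cut at about 8.5% in these data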;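 note: 0% = DMSO-only wells as the low control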
ADAM10 confirm = confirmation of inhibitors of human ADAM10; shares compounds with ADAM10 inh; ADAM10 QFRET peptide cleavage, EDANS fluorescence; inhibition, % at 6.95 µM; 1% of 2,100 active; AID 743208;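 active = inhibition above about 20% chosen separately for each screening run, limit read from the data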;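 note: 0% = DMSO wells and 100% = marimastat wells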
ADAM17 ctr = counter-screen for ADAM10 exosite inhibitors: inhibitors of human ADAM17 | shares compounds with ADAM10 inh | ADAM17 QFRET peptide cleavage, EDANS fluorescence | inhibition, % at 6.95 µM | 0.5% of 2,100 active | AID 743214;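 active = mean triplicate inhibition above the solvent-only control wells' mean plus 3 SD, cut at about 12% in these data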;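 note: 0% = DMSO wells and 100% = marimastat wells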
Numbers without * were called inactive; . = no result given.

SMILES	KLK7 zymogen act	V-ATPase pHluor	ADAM10 inh	ADAM17 inh	ADAM10 confirm	ADAM17 ctr
C=CCC[C@H](CCCCC)OC(=O)/C=C/[C@@H](O)[C@H](O)C[C@@H](O)CC=C	0.4	.	20.9*	7.4	0.3	0.3
CCN(CC)C(=O)O[C@H]1CC[C@@]23CCCN2C(=O)CCC[C@H]3[C@H]1C	.	.	-2.0	-3.1	.	.
FC(F)C(F)(F)C(F)(F)C(F)(F)c1cc(-c2ccccc2)n[nH]1	-0.3	-3.5	23.4*	6.0	-1.0	0.8
O=C(NC1CCCc2ccccc21)c1cccc(S(=O)(=O)N2CCN(c3ccccc3)CC2)c1 (stereo not given)	-0.2	3.8	20.1*	9.5*	8.8	2.4
COc1ccccc1-c1cc(C(=O)O)c2c(=O)n(C)c(=O)n(Cc3ccccc3)c2n1	1.3	-1.8	-335.1	-118.3	.	.
COc1ccc(C2(c3ccc(OC)cc3)NC(=O)N(CC(=O)Nc3ccccc3C(F)(F)F)C2=O)cc1	0.4	1.0	21.2*	8.0	2.1	1.0
O=C(Nc1cc(Sc2ccccn2)cc([N+](=O)[O-])c1)c1cccc(Cl)c1	-1.3	-1.7	19.8*	7.2	7.2	2.7
Cc1ccccc1C(=O)NC1CCCCN(Cc2cccc(F)c2)C1=O (stereo not given)	0.4	.	-0.1	-0.4	.	.
COc1ccc(/C=N/NC(=O)c2ccn[nH]2)cc1COc1ccc(Cl)cc1	-0.4	0.6	20.1*	6.8	5.1	3.1
O=C(NC(C(=O)N/N=C/c1cccc2ccccc12)c1n[nH]c(=O)c2ccccc12)c1ccccc1 (stereo not given)	-6.1	3.3	21.9*	7.4	18.6	6.3
CCOC(=O)C1CCCN(C(=O)c2cnn3c(C(F)(F)F)cc(-c4ccccc4)nc23)C1 (stereo not given)	5.6	-0.1	-35.2	-17.8	.	.
O=C(CC(c1ccccc1)c1ccccc1)Nc1ccc(Cl)cn1	-0.4	2.0	22.9*	13.8*	1.8	0.5
CC(C)NC(=O)N[C@H]1C[C@@H]2O[C@@H](CO)CC[C@@H]2O[C@@H]1CCc1ccc(-c2ccccc2F)cc1	0.3	.	8.7	2.8	.	.
COc1cccc(CNc2ccc(Br)cn2)c1O	0.4	-1.9	24.6*	5.5	-0.4	0.3
Cc1ccccc1CN(c1ccc(C(=O)Nc2ccccc2C(=O)NCc2ccco2)cc1)S(C)(=O)=O	-40.7	-1.5	25.9*	7.9	19.9*	4.1
CC(=O)Oc1cccc(Nc2ncnc3ccccc23)c1	0.2	-4.1	82.9*	-0.1	1.8	0.1
COc1ccccc1CCn1cnc(-c2cccc(F)c2)c1C(C)C	0.0	.	2.4	0.1	.	.
Cc1ccccc1NC(=O)O[C@H]1CC[C@@]23CCCN2C(=O)CCC[C@H]3[C@H]1C	.	.	-5.9	-7.1	.	.
O=C(CSc1nc2ncc(Cl)cc2[nH]1)Nc1cccc(F)c1	-0.5	1.5	3.4	-3.1	.	.
CCOC(=O)CCCNC(=O)OC1CC2CC1[C@H]1CCCCN1[C@H]2C (stereo not given in full)	-0.1	.	-13.6	-10.9	.	.
COc1ccccc1NS(=O)(=O)c1cccc(NC(=O)Nc2cccc(Cl)c2)c1	0.8	-1.4	30.7*	8.5	10.6	3.7
CCOC(=O)c1c(NC(=O)CSc2nnc(-c3ccccc3)n2CC)sc(C(C)=O)c1C	0.6	0.2	22.6*	4.3	-1.7	0.1
Nc1nc(-c2ccc(Cl)cc2)c(S(=O)(=O)c2ccccc2)s1	0.0	7.1	20.1*	7.9	0.3	0.5
C[C@H](CO)N1C[C@H](C)[C@@H](CN(C)S(=O)(=O)c2ccccc2)Oc2c(NC(=O)NC3CCCCC3)cccc2C1=O	0.0	-2.8	6.0	-1.5	.	.
O=C(Nc1cccc(F)c1)Nc1cccc(Cl)c1	0.1	-2.6	23.3*	3.8	0.8	0.4
COc1ccc(-c2nc(CN3CCN(Cc4ccccc4)CC3)c(C)o2)cc1	-0.4	2.0	79.5*	-2.1	2.3	1.4
OCCNC(=S)Nc1ccc2nsnc2c1	4.2	-0.4	-12.8	-5.1	.	.
CCCCN=C(N)NC(=O)c1ccccc1	-0.2	.	-8.6	-2.4	.	.

Compound activity from PubChem.
